# Screening results (PubChem)
# ELG1 genotox: qHTS screen for small molecules that induce genotoxicity in human embryonic kidney (HEK293T) cells expressing luciferase-tagged ELG1 | AID 504466, 2011 | HEK293T ELG1-luciferase reporter, luminescence, 16 h | 1.3% of 330,000 active | Potency, µM (highest dose often 46 µM), hits mostly activators; also: nearly all actives have a fitted effect of over 60% in size
#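 DMSO vehicle served as control against compound-treated ELG1-luciferase HEK293T cells; exposure lasted 16 hr at 37 °C and 5% CO2, followed by ONE-Glo luminescence detection after 30 min.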
# NPC1 prom act: qHTS Assay for NPC1 Promoter Activators. 2.4% of 320,000 active. Potency, µM (top dose mostly 9.22 µM), most hits filed as activators. Huh7 NPC1 promoter luciferase reporter, 24 h. AID 485313, 2010; also: nearly all actives have a fitted effect of over 60% in size
#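 Luciferase expression driven by the NPC1 promoter was measured in stably transfected Huh7 cells after a 24 h compound incubation, using a luciferase reagent and a luminescence read.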
# FLuc modulator: qHTS profiling assay for firefly luciferase inhibitor/activator using purifed enzyme and Km concentrations of substrates (counterscreen for miR-21 project) | Potency, µM (highest dose often 57.5 µM), usual class: inhibitors | purified FLuc, Km substrates, luminescence inhibition | 6.9% of 360,000 active | Luciferin 4-monooxygenase (Photinus pyralis), P08659; also: nearly all actives have a fitted effect of over 55% in size
# Target sequence (P08659 whole entry, looked up): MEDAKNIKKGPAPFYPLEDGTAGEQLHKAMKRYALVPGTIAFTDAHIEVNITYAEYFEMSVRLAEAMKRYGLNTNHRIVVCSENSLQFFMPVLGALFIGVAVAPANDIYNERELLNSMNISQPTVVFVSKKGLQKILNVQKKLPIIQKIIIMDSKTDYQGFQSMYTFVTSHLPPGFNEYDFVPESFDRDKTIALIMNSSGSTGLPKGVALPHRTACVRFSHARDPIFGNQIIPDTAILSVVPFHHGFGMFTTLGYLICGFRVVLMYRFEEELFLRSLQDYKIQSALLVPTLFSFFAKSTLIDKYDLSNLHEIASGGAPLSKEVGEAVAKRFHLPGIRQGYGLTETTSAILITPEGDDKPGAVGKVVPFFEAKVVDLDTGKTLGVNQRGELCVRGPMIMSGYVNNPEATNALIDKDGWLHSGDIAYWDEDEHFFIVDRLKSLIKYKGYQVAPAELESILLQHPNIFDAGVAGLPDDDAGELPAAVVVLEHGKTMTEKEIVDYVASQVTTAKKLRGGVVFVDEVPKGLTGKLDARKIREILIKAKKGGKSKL
#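 Purified P. pyralis luciferase, 10 nM final, with Km-level 10 uM D-luciferin and 10 uM ATP in 50 mM Tris acetate pH 7.5, 10 mM Mg acetate, 0.01% Tween-20, 0.05% BSA; 6-point qHTS titration about 60 µM downward; luminescence read.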
# Rab9 promoter act: qHTS Assay for Rab9 Promoter Activators | Huh7 Rab9 promoter-luciferase reporter, luminescence, 24 h | Potency, µM (doses to about 9.22 µM), most hits filed as activators | 2.8% of 320,000 active | AID 485297, 2010; also: nearly all actives have a fitted effect of over 60% in size
#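 Cell-based reporter: Huh7 stable for Rab9 promoter-driven luciferase, plated in reduced-serum medium with 10% FBS at 1500 cells/well, compound-treated 24 h at 37 °C, luminescence read after 10 min reagent.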
# SMN2 splice enh: qHTS Assay for Enhancers of SMN2 Splice Variant Expression; HEK293 SMN2-luciferase splicing reporter, luminescence, 30-36 h; Potency, µM (top dose mostly 46.1 µM), actives largely listed as activators; 2.8% of 210,000 active; also: nearly all actives have a fitted effect of over 55% in size
#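 HEK293 cells carry an SMN2 minigene-luciferase reporter in which exon 7 inclusion puts luciferase in frame. Cells were seeded at 2000 cells/well, attached for 10-12 hours, then exposed to compounds for 30-36 hours at 37C before ONE-Glo luminescence.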
# ELG1 DNA repair: qHTS screen for small molecules that inhibit ELG1-dependent DNA repair in human embryonic kidney (HEK293T) cells expressing luciferase-tagged ELG1; HEK293T ELG1-luciferase reporter, luminescence, 16 h; DNA damage induced by 5-fluorouridine; Potency, µM (doses to about 46.1 µM), most hits filed as inhibitors; 2.3% of 330,000 active; also: nearly all actives have a fitted effect of over 55% in size
#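 Step one: seed 2,000 cells per well. Step two: pin-transfer compound or DMSO alongside 5-fluorouridine. Step three: incubate 16 hr, 37 °C, 5% CO2. Step four: add ONE-Glo, wait 30 min, read luminescence.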
# A number is an active result; i = inactive; ? = inconclusive; nt = no result shown; [ ] = dose if it differs, or a comment. Hits are enriched below; roughly 9.2% of the tested compounds scored in any of these assays. Calls follow the shape of the dose curve; as a rule, active = well fitted curve in the direction sought with a large enough effect; inconclusive = small, poorly fitted or top-dose-only effect, or another doubt; inactive = no such curve, though single readings can be large; an effect the other way counts as inactive or inconclusive.
SMILES,ELG1 genotox,NPC1 prom act,FLuc modulator,Rab9 promoter act,SMN2 splice enh,ELG1 DNA repair
O=C(NCc1ccco1)c1ccc(Cl)nc1,i,i,i,i,nt,i
CC(=O)CSc1nc2cc3c(cc2cc1C#N)OCCO3,?,3.2µM,0.67µM,?,nt,?
O=C(O)CSc1ncccn1,i,i,i,i,i,i
O=C(Nc1cnn(C23CC4CC(CC(C4)C2)C3)c1)c1cc(-c2ccccc2)on1,i,i,i,i,i,i
Clc1ccccc1Nc1nc(-c2ccncc2)nc2ccccc12,i,i,i,i,nt,?
COc1cc(OC)nc(/N=C/N(C)C)n1,i,i,i,i,i,i
CCOc1ccccc1NC(=O)CSc1nc2ccccc2nc1Cc1ccc(C)cc1,nt,nt,i,nt,nt,nt
O=C(c1nc2ccccn2c1CNCCCn1nnc2ccccc21)N1CCOCC1,i,i,i,i,nt,i
CCOC(=O)c1csc(NC(=O)C2=COCCO2)n1,9.2µM,2.5µM,15µM,2.8µM,nt,?
Cc1ccc(NC(=O)c2nc[nH]c2C(=O)NCc2ccccc2)cc1,i,i,i,i,nt,i
COc1ccc(OCCC(=O)OCC(=O)c2ccc[nH]2)cc1,i,i,i,i,nt,i
Cn1c2ccccc2c(=O)c2ccc(C#Cc3ccc(N)cc3)cc21,i,i,?,i,nt,i
COc1ccc(-c2cc(C(=O)O)c3sc(N4CCCCC4)nc3n2)cc1OC,i,i,4.8µM,i,i[1.84 µM],i
Cc1ccc(C(=O)N/C(=C\c2ccco2)C(=O)N2CCOCC2)cc1C,i,i,i,i,nt,20.6µM
COc1ccc(-c2cnc3ccccc3n2)cc1NC(=O)CNC(=O)c1ccccc1,i,?,?,?,nt,?
CCCCc1cc(=O)oc2cc(C)cc(OCC(=O)NCc3ccccn3)c12,i,i,i,i,nt,i
O=C(Nc1ccc2nc(-c3cccs3)[nH]c2c1)c1cccs1,i,i,i[2.3 µM],i,i,?
N#C/C(=C/c1ccc(N2CCCCC2)o1)c1cccc(F)c1,3.7µM,i,2.1µM,i,i,?
O=C1N/C(=C\c2ccc(O)cc2)C(=O)c2ccccc21,?,i,1.2µM,i,i,i
Cc1cc(O)cc2c1C(=O)/C(=C/c1ccco1)O2,i,?,12µM,i[1.84 µM],nt,?
Cc1ccc(S(=O)(=O)N2CCCCC2)cc1NC(=O)CSc1nnc(C2CC2)n1N,i,nt,nt,nt,nt,i
CCCN(/C=N/c1sc2c(c1C#N)CCCCC2)CCC,i,i,19µM,i,i,?
FC(F)(F)c1ccc(C2Nc3cccc4cccc(c34)N2)cc1,i,i,?,i,i,i
O=C(N/N=C/c1cc([N+](=O)[O-])ccc1Cl)c1ccc2nc[nH]c2c1,i,i,i,i,i,i
COc1ccc(-c2nc(-c3ccccc3)c(-c3cc([N+](=O)[O-])ccc3C)[nH]2)cc1OC,i,i,i,i,i,10µM
SMILES,ELG1 genotox,NPC1 prom act,FLuc modulator,Rab9 promoter act,SMN2 splice enh,ELG1 DNA repair
CCCc1c(C(=O)N2CCN(c3ccccc3OC)CC2)cnn1-c1ccccc1,i,i,i,i,nt,16µM
CS(=O)(=O)C1=NSC2=NC(=O)/C(=C\c3ccc(-c4ccccc4)o3)C(=N)N21,i,i,12µM,i,i,i
C(=N\Nc1nc(N2CCOCC2)nc(N2CCOCC2)n1)/c1ccco1,i,i,i,i,i,i
Cc1cc(/C=N\NC(=O)c2cccs2)c(C)n1-c1ccc2ncccc2c1,?,2.82µM,1.35µM,1.78µM,?,?
O=[N+]([O-])c1ccc2ncnc(Nc3ccc4c(c3)OCCO4)c2c1,i,i,i,i,i,?
N#Cc1cc2c(nc1SCc1ccncc1)CCC2,?,?,?,?,11.2µM,?
COc1ccc(OCCCC(=O)Nc2ccc3c(c2)OCO3)cc1,i,i,i,i,i,i
Cc1ccc(C(=O)Nc2ccc(N3CCN(C(=O)c4cccs4)CC3)cc2)c(Cl)c1,i,i,i,i,nt,?
Cc1cccc2cc(CN(CCCO)C(=O)Nc3cccc(Cl)c3)c(=O)[nH]c12,i,i,21µM,i,i,13µM
Cc1ccccc1C(=O)N1CCN(CCNC(=O)C(=O)Nc2ccc(Br)cc2)CC1,i,i,i,i,nt,21µM
CC(C)c1ccc(/C=C/C(=O)Nc2ccc(CN3CCOCC3)cc2)cc1,i,i,12µM,i,nt,9.2µM
Cc1ccc(/C(N)=N/OC(=O)c2ccco2)cc1,?,4µM,2.4µM,2.5µM,11µM,?
O=C(O)c1ccc2nc(-c3cc4cccc(O)c4oc3=O)[nH]c2c1,nt,i,0.85µM,i,nt,nt
Cc1ccc2oc(=O)n(CCCOc3ccc(Cl)cc3)c2c1,nt,nt,i,nt,i,nt
Nc1ccc2oc(-c3ccccc3Cl)cc(=O)c2c1O,16µM,3.2µM,6.7µM,4µM,11µM,?
O=C(N/N=C/c1ccccc1OC(=O)c1ccc2c(c1)OCO2)c1ccccc1,?,i,?,i,nt,?
COc1cc(/C=N/n2nnnc2Nc2ccccc2)cc(OC)c1OC,i,i,?,i,i,23.1µM
CCCOc1ccc(-c2nnc(-c3ccco3)o2)cc1,?,0.501µM,0.757µM,0.447µM,?,?
COc1cc(/C=C/C(=O)N2CCCc3ccccc32)cc(OC)c1OC,i,i,i,i,i,8.2µM
O=C(c1cc(COc2cccc(C(F)(F)F)c2)on1)N1C[C@H]2CC[C@H]1C2,?,2.82µM,15.1µM,2.24µM,nt,?
O=C(NCc1cccc(Cl)c1)c1ccc(NC(=O)N2CC3CCCN3c3ccccc32)cc1 (stereo not given),nt,nt,i,nt,nt,nt
COc1ccc(CNC(=O)C[C@H]2C(=O)N(CCc3ccccc3)C[C@@H]2Cc2ccccc2)cc1,i,i,i,i,nt,?
COc1ccc(-c2nsc(SCC(=O)Nc3ccc4c(c3)OCO4)n2)cc1,i,i,i,i,i,?
CCc1nnc(NS(=O)(=O)c2ccc(N/C=C/C(=O)c3ccc(OC)cc3)cc2)s1,?,i,21µM,i,nt,i
